The campaign covered roughly 7,900 compounds. About 400 (5.1%) showed an effect of 50% or more. This is one part of a sample in which strong results are shown more often than they occur.

Here are results for 124 compounds from PMC9574860, “Chemical Toolkit for PARK7: Potent, Selective, and High-Throughput” (Journal of Medicinal Chemistry, 2022).

Sequence of Parkinson's disease protein 7 (PARK7/DJ1) (Q99497 whole entry, looked up, the tested form may be a part): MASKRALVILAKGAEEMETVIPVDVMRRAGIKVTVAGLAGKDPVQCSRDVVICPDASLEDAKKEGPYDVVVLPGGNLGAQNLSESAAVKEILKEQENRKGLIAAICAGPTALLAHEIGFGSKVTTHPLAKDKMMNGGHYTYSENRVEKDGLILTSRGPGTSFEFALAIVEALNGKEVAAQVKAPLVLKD

The assay concerns the target Parkinson's disease protein 7 (PARK7/DJ1) (human, UniProt Q99497). Nature of the assay: primary screen, percent inhibition; read as competition with a fluorescent probe by fluorescence polarization; higher = more effect of the substance. The conditions noted are these: 100 µM. How it is done:
The screen was conducted using the conditions as described above in 1536-well plates (Corning 3724) with a reaction volume of 8 μL per well. The compound library containing 7887 covalent fragments was purchased at Enamine Ltd. and received as 100 mM DMSO stocks in 384 well LDV Echo plates (Labcyte LP-0200). Stock solutions of 0.26 μM PARK7 and 80 nM JYQ-107 were prepared. Using a Labcyte Echo550 acoustic dispenser, 8 nL of the DMSO stock solution of the library compounds was transferred from the source plates into the empty 1536-well screening plates to obtain a 100 μM final compound concentration. Next, PARK7 (6 μL, final concentration 0.2 μM) was dispensed using a Biotek MultiflowFX liquid dispenser and incubated for 2 h, followed by dispensing the probe JYQ-107 (2 μL, final concentration 20 nM). After 2 h incubation, the FP signal was recorded on a BMG Labtech PHERAstar plate reader (λex/em 480/520 nm). The relative loss of FP signal compared with reference controls was used to calculate the remaining enzyme activity.
Consider `O=C(O)c1ccnc(S)c1`, for which the Inhibition % is reported as 11.8%. On to `CNC(=O)Oc1noc(C)c1C`, for which the Inhibition % is 84.8%.

For `O=C(CCl)NCC(=O)c1ccccc1`, the Inhibition % turned out to be 4.23%.

For the compound `CC1(C)OB(c2cccc(S(N)(=O)=O)c2)OC1(C)C`, the Inhibition % is 2.2%.

As to `CCCC(=O)Nc1ccc(C(=O)CCl)cc1`, the Inhibition % was 5.21%. In the case of `O=C(NNS(=O)(=O)c1ccc(S(=O)(=O)F)cc1)C1CCC1` it was 10.2%. In the case of `CC1(C)OB(c2ccc(N)c(O)c2)OC1(C)C` it was 92.7%.

As to `O=C(c1ccccc1)N1CCCC(S(=O)(=O)F)C1` (stereo not shown), the Inhibition % is listed as 32.4%. With `c1ncc(C2OCCO2)s1` the figure was 38.6%; with `N#CC(=Cc1cc2cc(F)ccc2o1)C(N)=O`, 6.05%. For the compound `CCN(CCC#N)S(=O)(=O)C=Cc1ccccc1Cl`, the Inhibition % came out at 6.99%. As to `NC(=O)C1CCCN(C(=O)CCl)C1` (stereo not shown), the Inhibition % was determined as 35.5%.

For the compound `O=C(CCl)Nc1ccc(Oc2ccccc2Cl)cc1`, the Inhibition % is recorded as 93.7%. In the case of `O=C(c1cccnc1S)N1CCOC2(CCCC2)C1` it was 6.34%; in that of `N#Cc1c(N)nc2n1CCS2`, 4.18%. With `Cn1ncc(C(=O)CCl)n1` the figure was 95.3%.

Take `CCc1cccc(NC(=O)CCl)c1`: the Inhibition % stood at 14.1%. With `C=CC(=O)N1CCCC1C` (stereo not shown) the figure was 7.71%; with `O=C(Nc1cccc(S(=O)(=O)F)c1)c1ccoc1C(F)(F)F`, 96.8%.

`O=S(=O)(F)c1ccc2cn[nH]c2c1`: the Inhibition % was 72.5%.

For `O=C(CN1CCSC1=O)Nc1ccc2[nH]ncc2c1`, the Inhibition % is given as 60.9%. For `N#Cc1ccc(N2CCCC(N3CCCCCC3)C2)cn1` (stereo not shown), the Inhibition % is recorded as 5.26%. Turning to `COc1cc(C=C(C#N)C(=O)NC(C)C)cc(Cl)c1O`, the Inhibition % came out at -0.272%. In the case of `Cn1c(=O)c2c(ncn2CCS(=O)(=O)F)n(C)c1=O` it was 7.95%; in that of `O=C1CC(C(F)(F)F)N(C(=O)CCl)c2ccccc2N1` (stereo not shown), 53%. As to `O=C1COc2ccc(C(=O)CCl)cc2N1`, the Inhibition % is reported as 8.16%.

On to `Cc1cn2c(C=C(C#N)c3ccccn3)c(C)nc2s1`, for which the Inhibition % stood at 13.6%. As for `COc1ccc(NS(=O)(=O)C=Cc2ccccc2)cc1`, the Inhibition % was determined as 1.18%.

Consider `C=CC(=O)Nc1ccc(Cl)cc1`, for which the Inhibition % came to 5.59%. With `Cc1nc(C)c(C=C(C#N)C(=O)NC(C)C)o1` the figure was 3.38%. As for `C=CC(=O)N1CCCC(NC(C)=O)C1` (stereo not shown), the Inhibition % turned out to be 8.6%. `CCc1ccc(CNC(=O)CCl)s1`: the Inhibition % turned out to be 4.03%. With `Cn1ccc(NS(=O)(=O)C=Cc2ccccc2)n1` the figure was 11.1%; with `Cc1ccccc1CCNC(=O)Cn1cnc(C#N)n1`, 4.99%; with `CCn1c(C)cc(C(=O)Cn2cnc(C#N)n2)c1C`, 0.239%. In the case of `COc1ccc(S(=O)(=O)F)cc1O` it was 54%; in that of `CCC(=O)N1CCCC1C1CCCN1C1CCOC1=O` (stereo not shown), 8.79%; in that of `CC1(C)OB(c2cc(Cl)cc(Cl)c2)OC1(C)C`, 81%. In the case of `COC(=O)c1ccccc1N(C)C(=O)CCl` it was 6.59%; in that of `O=C(CCl)Nc1cccc2ncccc12`, 40.3%. Take `C=CC(=O)N1CCc2ccc(C(=O)O)cc2CC1`: the Inhibition % amounted to 4.84%. As for `C=CC(=O)Nc1cc(C(F)(F)F)n[nH]1`, the Inhibition % was determined as 9.56%.

With `CCn1nc(C)c(C(=O)CCl)n1`, the Inhibition % is 13.1%. With `Clc1ccc(Cl)c(OCC2CO2)c1` (stereo not shown) the figure was 5.37%; with `O=C(O)C(S)c1ccccc1` (stereo not shown), 89.9%. With `C=CC(=O)N1CCC(NC(=O)c2oc(C)cc2C)CC1` the figure was 3.91%; with `CN1CCCC(CCl)C1.Cl` (stereo not shown), 4.37%; with `C=CC(=O)N1CCCCC1c1noc(C2CC2)n1` (stereo not shown), 29.3%. Regarding `C=CC(=O)Nc1cc(NC(=O)C2CCC2)ccc1F`, the Inhibition % is on record as 19.5%. `COC(=O)C1CC(S(=O)(=O)F)CN1C(=O)C1CCOCC1` (stereo not shown): the Inhibition % was 9.64%.

Turning to `C=CC(=O)N1CC23CCCCC2(COC3)C1` (stereo not shown), the Inhibition % is recorded as 8.4%. On to `Cc1cc(NS(=O)(=O)C2=CCCCC2)c[nH]c1=O`, for which the Inhibition % was 48.5%. In the case of `CC(C)N1CCOC(CCl)C1` (stereo not shown) it was 5.12%; in that of `C=C(C)c1nc(C#N)c(NCc2ccccc2)o1`, 9.08%. For the compound `CCN(c1ccc(NC(=O)CCl)cc1)C(C)C.Cl`, the Inhibition % was 98.6%. In the case of `CC1(C)OB(c2cc(-c3ccccc3)co2)OC1(C)C` it was 85.9%. With `Cc1cc(C(=O)Nc2cccc(S(=O)(=O)F)c2)c(C(F)(F)F)o1`, the Inhibition % was found to be 96.8%. As for `C=CC(=O)Nc1cc2ccccn2n1`, the Inhibition % is listed as 30.2%. Regarding `C=CC(=O)N1CCOc2ccc(F)cc2C1`, the Inhibition % was determined as 11.2%.

For the compound `O=C1OCCC1Sc1ccc2ccccc2n1` (stereo not shown), the Inhibition % worked out at -0.865%.

In the case of `C=CC(=O)NCc1coc2ccccc12`, the Inhibition % is reported as 7.72%. With `N#CC(=Cc1ccc(-c2nc3ccccc3s2)o1)C(=O)O` the figure was 3.06%. As for `CC1CC(N2CCn3c(nnc3C3CC3)C2)C(=O)O1` (stereo not shown), the Inhibition % is 18%. In the case of `C=CC(=O)N(Cc1nc(-c2cccnc2)no1)C(C)C` it was 22.6%. Regarding `Cn1nncc1B1OC(C)(C)C(C)(C)O1`, the Inhibition % came out at 6.79%. For the compound `CCn1cc(C2NC(=O)C23CCOCC3)cn1` (stereo not shown), the Inhibition % stood at 2.01%.

In the case of `C=CC(=O)N1CCC(CCF)CC1`, the Inhibition % was determined as 5.32%. In the case of `O=c1[nH]c(-c2ccccc2)no1` it was 34.7%; in that of `O=S(=O)(F)c1coc2ccccc12`, 10.5%.

With `COCC1CN(C(=O)c2c[nH]c(C#N)c2)CC(C)(C)O1` (stereo not shown), the Inhibition % came out at 10.6%. Consider `O=C(CCl)N1CCc2cc([N+](=O)[O-])ccc21`, for which the Inhibition % is 5.06%. Consider `O=C(CCl)c1ccc(NC(=O)c2ccco2)cc1`, for which the Inhibition % is given as 90.6%.

As to `C=CC(=O)N1CCC(S(=O)(=O)NC(C)C)C1` (stereo not shown), the Inhibition % amounted to 7.14%.

As to `CCC(C)c1ccc(-c2csc(NC(=O)CCl)n2)cc1` (stereo not shown), the Inhibition % came out at 8.03%. With `COCC(C)NC(=O)C(C#N)=Cc1occc1C` (stereo not shown) the figure was 5.2%; with `O=C(CCl)Nc1nc2c(F)c(F)c(F)cc2s1`, -4.93%. In the case of `CC1(C)OB(c2cccc3occc23)OC1(C)C`, the Inhibition % is recorded as 10.2%.

On to `CS(=O)(=O)c1cccc(NC(=O)CCl)c1`, for which the Inhibition % is 7.34%. As for `Cc1ccc(C(=O)O)cc1S(=O)(=O)F`, the Inhibition % stood at 99.4%. In the case of `O=C(Cn1ncc2ccccc21)Nc1cccc(S(=O)(=O)F)c1` it was 94.6%.

`O=C(CCl)NC(=O)c1ccc(Cl)cc1`: the Inhibition % is 19.6%.

As for `O=S(=O)(F)c1cccnc1`, the Inhibition % was found to be 17.7%. On to `O=C(CCl)Nc1ccc(Cl)cc1C(=O)O`, for which the Inhibition % is 52.4%. For the compound `C=CC(=O)N1CCCC(N(C)Cc2noc(C)n2)CC1` (stereo not shown), the Inhibition % is reported as 1.13%. For the compound `ClCCc1cscn1`, the Inhibition % is 5.31%. In the case of `N#Cc1cccc(F)n1` it was 4.58%. With `N#CC(=Cc1cnn(-c2ccccc2)c1)C(=O)O` the figure was 10.6%.

For `CN(Cc1ccc(N(C)C)cc1)C(=O)CCl.Cl`, the Inhibition % is 71.3%. For `C=CC(=O)NCc1nc2c(s1)COCC2`, the Inhibition % was determined as 5.36%.

As to `C=CC(=O)NCC1=CCOCC1`, the Inhibition % is 6.41%. In the case of `Cc1cc(C)nc(C#N)c1` it was 9.14%; in that of `O=C(c1cccc(S(=O)(=O)F)c1)N1CCCn2ncc(C3CC3)c21`, 6.74%. With `c1csc(COCC2CO2)c1` (stereo not shown) the figure was 0.211%; with `Cc1csc2ccc(B(O)O)cc12`, 5.69%.

For `N#Cc1ccnc(Cl)n1`, the Inhibition % stood at 3.95%.

As for `CC(C)CNc1oc(Cc2ccccc2)nc1C#N`, the Inhibition % was 6.85%. With `CC(=O)NCc1ccc(C(=O)CCl)s1` the figure was 91.1%; with `N#Cc1n[nH]c2ccccc12`, 5.12%; with `Cc1ccc(NC(=O)CCl)cc1F`, 48.3%.

In the case of `C=CC(=O)N1C[C@]2(C)COC[C@]2(C)C1`, the Inhibition % is listed as 9.62%. With `C=CC(=O)NC1CCCc2c1cnn2C` (stereo not shown) the figure was 6.84%; with `O=C(Cc1ccc(S(=O)(=O)F)cc1)NC1CCCC1`, 2.81%; with `CC(OS(C)(=O)=O)C(C)c1ccc2ccccc2n1.Cl` (stereo not shown), 24.3%. With `Cn1c(=O)c2c(nc(Cl)n2CCS(=O)(=O)F)n(C)c1=O` the figure was 3.18%; with `C=CC(=O)N1Cc2cc(F)c(F)cc2C1`, 2.84%; with `CC(C)(C)n1nccc1B1OC(C)(C)C(C)(C)O1`, 6.06%. As to `CN(C)C=C(C#N)c1ccccn1`, the Inhibition % is 19.1%. As to `CC=C(C#N)c1ccc2c(c1)OCO2`, the Inhibition % came to 12.1%. With `CN(Cc1ccccc1)C(=O)C=CC(=O)O`, the Inhibition % worked out at 23.5%. With `O=C(CCl)NCC1CCCO1` (stereo not shown) the figure was 5.15%; with `O=C(Nc1cccc(S(=O)(=O)F)c1)C1(CF)CCC1`, 95.8%; with `C=CC(=O)Nc1ccc(OCC)c(CO)c1`, 4.38%.

In the case of `OB(O)c1ccc(OCC2CCCCO2)cc1` (stereo not shown), the Inhibition % is 27.9%. With `COC(=O)c1c(NC(=O)CCl)sc(C)c1C` the figure was 10.8%. As to `CC(=O)NCc1ccc(C(=O)CCl)cc1`, the Inhibition % is recorded as 77.1%. Regarding `N#Cc1nccn1Cc1cccc(F)c1F`, the Inhibition % came out at 4.63%. Turning to `Sc1nncc(-c2cccs2)n1`, the Inhibition % is recorded as 94.3%. For the compound `C=CC(=O)N(Cc1cccc(C)n1)Cc1cccc(C)n1.O=C(O)C(F)(F)F`, the Inhibition % was determined as 8%.

`O=C(CC1SC(=O)NC1=O)Nc1ccc(Cl)cc1` (stereo not shown): the Inhibition % came to 95.7%. With `Cc1cc(F)c(C(=O)CCl)cc1F`, the Inhibition % is recorded as 5.49%.

As for `O=C(CCl)Nc1nncs1`, the Inhibition % came out at 4.4%. In the case of `N#CN(Cc1ccno1)c1ccc(F)cc1` it was 15.5%; in that of `CCCn1c(C)nnc1CN(C#N)c1cc(C)ccc1F`, 20.1%; in that of `CC1(C2CC2)CCN(c2cncc(C#N)n2)CC1`, 6.7%.
